Reference: the supplement of paper PMC10849652
Of roughly 7,900 targets only a part is listed; those with a hit were picked by preference. About 0.6% of all pairs of compound and target were hits.

Experiments:
Assay in all cases: log2 fold change, soluble protein after heating vs DMSO (PISA); higher = thermal stabilisation; K562 cells, 10 uM, 30 min; active = over 0.2 and 3.5 SD of the protein, either way, in both replicates (recomputed)
[1] = compound: CC[C@@H]1C(=O)N(C)c2cnc(Nc3ccc(C(=O)NC4CCN(C)CC4)cc3OC)nc2N1C1CCCC1
Method in brief: (§1)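 Thermal stability values are relative to control samples and come from duplicates. They are expressed as log2 fold changes. For measurement, K562 cells (2×10^6 cells/mL) received 10 μM compound for 30 min, and aliquots were heated for 3 min over 48°C-58°C, pooled, and extracted at 4°C in PBS with 0.5% NP-40. Soluble protein, the supernatant after 21,000xg for 90 min, was quantified by TMTpro 16plex LC-MS/MS with equalised channel sums.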

volasertib = compound: CC[C@@H]1C(=O)N(C)c2cnc(Nc3ccc(C(=O)N[C@H]4CC[C@H](N5CCN(CC6CC6)CC5)CC4)cc3OC)nc2N1C(C)C [volasertib]
Method in brief: as §1

[2] = compound: CC[C@H](C)N1C=C(C2=C(C=C(C=C21)C3=CN=C(C=C3)N4CCNCC4)C(=O)NCC5=C(C=C(NC5=O)C)C)C
Method in brief: as §1

epoxomicin = compound: CC[C@H](C)[C@@H](C(=O)N[C@@H]([C@@H](C)O)C(=O)N[C@@H](CC(C)C)C(=O)[C@]1(CO1)C)NC(=O)[C@H]([C@@H](C)CC)N(C)C(=O)C [epoxomicin]
Method in brief: as §1

[3] = compound: CCn1c(C(=O)N(C2CC2)C2CC2)cc2c3c(ncn3C)c(Nc3cc(C)n(C)n3)nc21
Method in brief: as §1

[4] = compound: CCn1cc(-c2ccnc3[nH]c(-c4cccc(CN(C)C)c4)cc23)c(-c2ccc(NC(=O)N(C)C)cc2)n1
Method in brief: as §1

[5] = compound: CN(C)CC(=O)Nc1ccc2[nH]c(=O)c3ccccc3c2c1
Method in brief: as §1

rosiglitazone = compound: CN(CCOC1=CC=C(C=C1)C[C@H]2C(=O)NC(=O)S2)C3=CC=CC=N3 (racemic) [rosiglitazone]
Method in brief: as §1

[6] = compound: CN1C2=C(C3=C1C(=O)N(N=C3)CC4=CC(=CC=C4)N)SC(=C2)S(=O)C
Method in brief: as §1

[7] = compound: CN1CCC(CNc2ccc3ncc(-c4cccc(OC(F)(F)F)c4)n3n2)CC1
Method in brief: as §1

saracatinib = compound: CN1CCN(CCOc2cc(OC3CCOCC3)c3c(Nc4c(Cl)ccc5c4OCO5)ncnc3c2)CC1 [saracatinib]
Method in brief: as §1

sotrastaurin = compound: CN1CCN(c2nc(C3=C(c4c[nH]c5ccccc45)C(=O)NC3=O)c3ccccc3n2)CC1 [sotrastaurin]
Method in brief: as §1

alvocidib = compound: CN1CC[C@H](c2c(O)cc(O)c3c(=O)cc(-c4ccccc4Cl)oc23)[C@H](O)C1 [alvocidib]
Method in brief: as §1

Tubastatin A = compound: CN1CCc2c(c3ccccc3n2Cc2ccc(C(=O)NO)cc2)C1 [Tubastatin A]
Method in brief: as §1

[8] = compound: CNC(=O)C1=CC=CC=C1NC2=NC(=NC=C2Cl)NC3=C(C=C(C=C3)N4CCOCC4)OC
Method in brief: as §1

defactinib = compound: CNC(=O)c1ccc(Nc2ncc(C(F)(F)F)c(NCc3nccnc3N(C)S(C)(=O)=O)n2)cc1 [defactinib]
Method in brief: as §1

rucaparib = compound: CNCc1ccc(-c2[nH]c3cc(F)cc4c3c2CCNC4=O)cc1 [rucaparib]
Method in brief: as §1

[9] = compound: CNc1nc(-c2ccc3c(N)n[nH]c3c2)cc(N2C[C@@H](C(=O)NC3CCCCC3)CC[C@H]2C)n1
Method in brief: as §1

encorafenib = compound: COC(=O)N[C@@H](C)CNc1nccc(-c2cn(C(C)C)nc2-c2cc(Cl)cc(NS(C)(=O)=O)c2F)n1 [encorafenib]
Method in brief: as §1

[10] = compound: COC(=O)[C@H](CCSC)NC(=O)C1=C(C=C(C=C1)NC[C@H](CS)N)C2=CC=CC=C2
Method in brief: as §1

Measured: log2 fold change

MRPS12 (UniProt O15235)
inactive: [1] -0.043 | volasertib -0.024 | [2] 0.077 | epoxomicin -0.001 | [3] -0.04 | [4] -0.072 | [5] -0.103 | rosiglitazone 0.063 | [6] 0.091 | [7] -0.014 | saracatinib -0.19 | sotrastaurin -0.068 | alvocidib -0.001 | Tubastatin A -0.02 | [8] -0.017 | defactinib 0.119 | rucaparib 0.299 | [9] 0.233 | encorafenib 0.105 | [10] 0.048

PAAF1 (UniProt Q9BRP4)
Chain of UniProt Q9BRP4 (Q9BRP4 whole entry, looked up): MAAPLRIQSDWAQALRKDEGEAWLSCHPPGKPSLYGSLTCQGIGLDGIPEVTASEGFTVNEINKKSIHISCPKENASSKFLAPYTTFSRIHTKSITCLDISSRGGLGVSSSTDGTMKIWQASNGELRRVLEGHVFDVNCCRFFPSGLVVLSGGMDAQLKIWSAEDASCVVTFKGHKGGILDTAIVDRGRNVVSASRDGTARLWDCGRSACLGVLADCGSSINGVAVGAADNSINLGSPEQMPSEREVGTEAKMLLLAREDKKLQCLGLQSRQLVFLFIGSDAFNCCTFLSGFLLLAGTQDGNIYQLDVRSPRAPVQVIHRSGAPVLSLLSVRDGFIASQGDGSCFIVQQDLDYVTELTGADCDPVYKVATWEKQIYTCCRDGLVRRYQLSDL
active: epoxomicin -0.275
inactive: [1] 0.006 | volasertib -0.034 | [2] -0.021 | [3] 0.005 | [4] -0.051 | [5] -0.009 | rosiglitazone 0.039 | [6] -0.07 | [7] -0.039 | saracatinib 0.056 | sotrastaurin 0.016 | alvocidib -0.075 | Tubastatin A -0.008 | [8] -0.006 | defactinib -0.034 | rucaparib 0.012 | [9] -0.008 | encorafenib -0.004 | [10] 0.004

OSBPL8 (UniProt Q9BZF1)
Chain of UniProt Q9BZF1 (Q9BZF1 whole entry, looked up): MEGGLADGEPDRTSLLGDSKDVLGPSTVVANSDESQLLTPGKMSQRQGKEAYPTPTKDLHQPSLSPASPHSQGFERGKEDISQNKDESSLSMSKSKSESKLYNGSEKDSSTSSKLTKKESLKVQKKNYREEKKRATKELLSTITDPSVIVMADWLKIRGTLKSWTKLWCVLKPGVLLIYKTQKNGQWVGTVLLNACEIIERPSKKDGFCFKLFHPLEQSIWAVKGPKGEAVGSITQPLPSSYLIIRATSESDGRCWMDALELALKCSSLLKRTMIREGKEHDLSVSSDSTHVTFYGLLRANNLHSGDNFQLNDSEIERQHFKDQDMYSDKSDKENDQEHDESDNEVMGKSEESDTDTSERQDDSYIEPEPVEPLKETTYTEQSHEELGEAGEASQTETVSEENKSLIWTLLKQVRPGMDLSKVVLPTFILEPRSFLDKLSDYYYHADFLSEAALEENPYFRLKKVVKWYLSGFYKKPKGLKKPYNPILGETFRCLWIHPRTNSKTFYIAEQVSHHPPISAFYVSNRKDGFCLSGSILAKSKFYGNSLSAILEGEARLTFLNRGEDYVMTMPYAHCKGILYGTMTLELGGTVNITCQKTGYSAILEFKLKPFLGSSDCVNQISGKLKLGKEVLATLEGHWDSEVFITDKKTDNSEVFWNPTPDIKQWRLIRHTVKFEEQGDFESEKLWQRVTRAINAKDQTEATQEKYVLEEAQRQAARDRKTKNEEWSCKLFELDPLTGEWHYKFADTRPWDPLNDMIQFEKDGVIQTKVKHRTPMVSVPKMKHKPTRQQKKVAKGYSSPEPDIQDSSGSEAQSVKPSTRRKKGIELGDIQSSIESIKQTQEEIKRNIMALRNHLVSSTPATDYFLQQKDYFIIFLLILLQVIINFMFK
inactive: [1] -0.068 | volasertib -0.026 | [2] 0.062 | epoxomicin -0.118 | [3] 0.271 | [4] 0.061 | [5] 0.055 | rosiglitazone 0.031 | [6] 0.09 | [7] -0.114 | saracatinib -0.175 | sotrastaurin -0.054 | alvocidib -0.011 | Tubastatin A 0.078 | [8] 0.11 | defactinib 0.025 | rucaparib 0.232 | encorafenib 0.167 | [10] -0.078
active: [9] 0.488

MRPS18B (UniProt Q9Y676)
inactive: [1] 0.028 | volasertib -0.039 | [2] 0.09 | epoxomicin 0.042 | [3] -0.075 | [4] -0.021 | [5] 0.041 | rosiglitazone -0.069 | [6] -0.01 | [7] -0.087 | saracatinib -0.038 | sotrastaurin 0.082 | alvocidib -0.059 | Tubastatin A 0.125 | [8] 0.007 | defactinib -0.016 | rucaparib 0.065 | [9] 0.225 | encorafenib 0.034 | [10] -0.027

NECTIN2 (UniProt Q92692)
Chain of UniProt Q92692 (Q92692 whole entry, looked up): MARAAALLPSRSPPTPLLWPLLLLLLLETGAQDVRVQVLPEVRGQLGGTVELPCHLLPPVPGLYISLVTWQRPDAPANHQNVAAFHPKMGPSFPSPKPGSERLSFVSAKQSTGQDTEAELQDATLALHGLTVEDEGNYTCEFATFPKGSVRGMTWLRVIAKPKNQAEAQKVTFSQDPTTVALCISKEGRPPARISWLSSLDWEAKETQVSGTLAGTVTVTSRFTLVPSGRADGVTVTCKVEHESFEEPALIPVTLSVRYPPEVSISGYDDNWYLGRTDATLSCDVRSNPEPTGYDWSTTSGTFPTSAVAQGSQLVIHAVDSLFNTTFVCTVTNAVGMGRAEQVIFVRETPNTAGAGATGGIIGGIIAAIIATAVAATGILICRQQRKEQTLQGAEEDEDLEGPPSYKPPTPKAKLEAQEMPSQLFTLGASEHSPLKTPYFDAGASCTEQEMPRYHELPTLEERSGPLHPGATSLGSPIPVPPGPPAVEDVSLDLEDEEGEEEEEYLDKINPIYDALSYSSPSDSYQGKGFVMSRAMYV
inactive: [1] 0.071 | volasertib 0.029 | [2] -0.003 | epoxomicin 0.02 | [3] 0.018 | [4] -0.044 | [5] -0.028 | rosiglitazone -0.023 | [6] -0.063 | [7] 0.138 | saracatinib 0.021 | sotrastaurin 0.047 | alvocidib -0.044 | Tubastatin A -0.013 | [8] -0.056 | defactinib -0.013 | rucaparib -0.051 | [9] 0.049 | encorafenib -0.024 | [10] 0.063

MRPS17 (UniProt Q9Y2R5)
inactive: [1] -0.111 | volasertib -0.018 | [2] 0.022 | epoxomicin -0.043 | [3] -0.059 | [4] 0.043 | [5] 0.069 | rosiglitazone 0.057 | [6] 0.022 | [7] -0.016 | saracatinib -0.017 | sotrastaurin -0.138 | alvocidib 0.002 | Tubastatin A 0.072 | [8] 0.105 | defactinib 0.096 | rucaparib 0.185 | [9] 0.096 | encorafenib 0.016 | [10] -0.047

NDUFAF6 (UniProt Q330K2)
Chain of UniProt Q330K2 (Q330K2 whole entry, looked up): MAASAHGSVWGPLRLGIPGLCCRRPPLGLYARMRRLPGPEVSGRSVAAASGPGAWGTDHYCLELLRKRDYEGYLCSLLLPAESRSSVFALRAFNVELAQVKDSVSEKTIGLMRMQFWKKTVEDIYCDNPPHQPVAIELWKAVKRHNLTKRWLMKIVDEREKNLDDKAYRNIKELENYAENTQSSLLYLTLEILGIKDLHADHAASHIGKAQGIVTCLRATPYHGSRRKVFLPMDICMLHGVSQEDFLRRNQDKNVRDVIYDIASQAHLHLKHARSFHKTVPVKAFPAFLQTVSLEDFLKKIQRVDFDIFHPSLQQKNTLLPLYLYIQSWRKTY
active: [7] -0.721
inactive: [1] -0.27 | volasertib -0.027 | [2] -0.028 | epoxomicin 0.055 | [3] -0.089 | [4] -0.059 | [5] -0.078 | rosiglitazone 0.134 | [6] -0.014 | saracatinib -0.071 | sotrastaurin -0.112 | alvocidib -0.025 | Tubastatin A -0.101 | [8] 0.038 | defactinib -0.04 | rucaparib -0.108 | [9] -0.146 | encorafenib 0.081 | [10] 0.084

NSDHL (UniProt Q15738)
Chain of UniProt Q15738 (Q15738 whole entry, looked up): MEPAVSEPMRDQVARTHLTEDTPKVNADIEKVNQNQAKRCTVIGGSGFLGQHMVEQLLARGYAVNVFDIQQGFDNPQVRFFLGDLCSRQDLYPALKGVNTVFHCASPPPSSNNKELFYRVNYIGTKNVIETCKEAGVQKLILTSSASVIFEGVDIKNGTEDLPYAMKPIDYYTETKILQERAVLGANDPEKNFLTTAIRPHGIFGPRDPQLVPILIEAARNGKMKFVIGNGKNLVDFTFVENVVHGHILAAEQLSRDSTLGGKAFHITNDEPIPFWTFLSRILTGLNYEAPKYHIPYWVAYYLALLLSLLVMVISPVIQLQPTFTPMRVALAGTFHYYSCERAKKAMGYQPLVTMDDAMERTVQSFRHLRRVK
inactive: [1] -0.005 | volasertib 0.084 | [2] 0.105 | epoxomicin -0.004 | [3] 0.08 | [4] -0.018 | [5] 0.012 | rosiglitazone 0.002 | [6] -0.193 | [7] -0.001 | saracatinib -0.07 | sotrastaurin 0.043 | alvocidib -0.051 | Tubastatin A -0.004 | [8] 0.072 | defactinib -0.037 | rucaparib -0.094 | [9] 0.041 | encorafenib -0.019 | [10] -0.021

MRPS26 (UniProt Q9BYN8)
inactive: [1] 0.011 | volasertib -0.094 | epoxomicin 0.033 | [3] -0.094 | [4] -0.023 | [5] 0.003 | rosiglitazone 0.053 | [6] 0.052 | [7] -0.092 | saracatinib -0.094 | sotrastaurin -0.013 | alvocidib 0.025 | Tubastatin A 0.156 | [8] 0.003 | defactinib -0.01 | rucaparib 0.093 | [9] 0.122 | encorafenib 0.089 | [10] 0.003

OSBP (UniProt P22059)
Chain of UniProt P22059 (P22059 whole entry, looked up): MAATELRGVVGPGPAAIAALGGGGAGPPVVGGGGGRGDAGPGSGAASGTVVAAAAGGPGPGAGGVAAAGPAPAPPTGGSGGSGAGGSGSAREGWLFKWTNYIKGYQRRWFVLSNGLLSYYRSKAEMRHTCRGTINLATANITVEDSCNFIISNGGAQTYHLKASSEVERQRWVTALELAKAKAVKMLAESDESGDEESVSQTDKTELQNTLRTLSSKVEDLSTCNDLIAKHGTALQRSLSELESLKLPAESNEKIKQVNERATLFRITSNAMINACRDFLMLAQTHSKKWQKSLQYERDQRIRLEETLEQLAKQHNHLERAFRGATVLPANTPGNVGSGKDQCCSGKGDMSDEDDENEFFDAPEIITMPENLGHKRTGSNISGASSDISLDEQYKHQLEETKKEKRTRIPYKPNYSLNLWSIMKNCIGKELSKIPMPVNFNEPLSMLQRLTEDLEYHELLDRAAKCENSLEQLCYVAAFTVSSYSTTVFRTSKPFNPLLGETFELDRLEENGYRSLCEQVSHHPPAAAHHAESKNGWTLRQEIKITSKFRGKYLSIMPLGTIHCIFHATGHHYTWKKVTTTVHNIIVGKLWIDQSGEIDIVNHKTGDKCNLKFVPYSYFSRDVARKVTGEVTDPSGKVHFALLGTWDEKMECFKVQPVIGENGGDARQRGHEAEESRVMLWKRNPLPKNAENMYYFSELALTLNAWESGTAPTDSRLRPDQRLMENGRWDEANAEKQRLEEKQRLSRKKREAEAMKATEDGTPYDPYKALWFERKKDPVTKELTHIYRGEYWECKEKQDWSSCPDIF
inactive: [1] 0.056 | [2] 0.032 | epoxomicin 0.053 | [3] -0.101 | [4] -0.087 | [5] 0.013 | rosiglitazone 0.038 | [6] -0.064 | [7] 0.061 | saracatinib -0.051 | sotrastaurin -0.147 | alvocidib -0.028 | Tubastatin A 0.037 | [8] 0.062 | defactinib -0.066 | rucaparib -0.11 | [9] 0.062 | encorafenib -0.006 | [10] -0.001
active: volasertib 0.377

MRPS21 (UniProt P82921)
inactive: [1] 0.062 | volasertib -0.008 | [2] 0.063 | epoxomicin 0.064 | [3] -0.052 | [5] 0.058 | rosiglitazone 0.165 | [6] -0.205 | saracatinib -0.193 | sotrastaurin 0.036 | alvocidib -0.095 | Tubastatin A -0.056 | [8] 0.038 | defactinib -0.075 | rucaparib -0.016 | [9] 0.127 | encorafenib 0.045 | [10] -0.075
